According to PubChem BioAssay (NCI):
This is part of a sample that, as a whole, favours compounds with a hit. Of some 83,000 tested, about 20% had one in any assay.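 Assay: single dose, 48 h. Readout: percent growth (0 = no net growth; negative = cell death). Active: <10.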 Calls of active or inactive are those of the source.

Experiments:
Assay in all cases: NCI-60 one-dose screen, 48 h (100 = growth as untreated, 0 = no growth, -100 = all killed)
Details in all cases: 10 µM
HT29 colon = tested on: HT29 colon
SNB-75 CNS = tested on: SNB-75 CNS
SNB-19 CNS = tested on: SNB-19 CNS
U251 CNS = tested on: U251 CNS
PC-3 prostate = tested on: PC-3 prostate
SK-MEL-5 melanoma = tested on: SK-MEL-5 melanoma
UACC-62 melanoma = tested on: UACC-62 melanoma
LOX IMVI melanoma = tested on: LOX IMVI melanoma
SK-MEL-28 melanoma = tested on: SK-MEL-28 melanoma
SK-MEL-2 melanoma = tested on: SK-MEL-2 melanoma
SN12C renal = tested on: SN12C renal
UO-31 renal = tested on: UO-31 renal
TK-10 renal = tested on: TK-10 renal
ACHN renal = tested on: ACHN renal
CAKI-1 renal = tested on: CAKI-1 renal
A498 renal = tested on: A498 renal
CCRF-CEM leukemia = tested on: CCRF-CEM leukemia
MOLT-4 leukemia = tested on: MOLT-4 leukemia
EKVX NSCLC = tested on: EKVX NSCLC
SR leukemia = tested on: SR leukemia

Measured: growth

CC(=O)CSC(C)=O
inactive: HT29 colon 105% | SNB-75 CNS 84.3% | SNB-19 CNS 100% | U251 CNS 98% | PC-3 prostate 86.6% | SK-MEL-5 melanoma 98.9% | UACC-62 melanoma 107% | LOX IMVI melanoma 101% | SK-MEL-28 melanoma 95.6% | SK-MEL-2 melanoma 116% | SN12C renal 100% | UO-31 renal 91.3% | TK-10 renal 122% | ACHN renal 97.8% | CAKI-1 renal 91.6% | A498 renal 99.1% | CCRF-CEM leukemia 94.8% | MOLT-4 leukemia 105%

OCC1OC(n2cnc3c(N/N=C\c4ccccn4)ncnc32)C(O)C1O (configuration not stated)
inactive: HT29 colon 34.5% | SNB-75 CNS 40.3% | SNB-19 CNS 34.5% | U251 CNS 25.1% | PC-3 prostate 21% | UACC-62 melanoma 22% | LOX IMVI melanoma 11.2% | SK-MEL-28 melanoma 38% | SK-MEL-2 melanoma 58.2% | SN12C renal 18.9% | TK-10 renal 42.1% | ACHN renal 11.8% | MOLT-4 leukemia 21% | SR leukemia 20.3%
active: SK-MEL-5 melanoma -10.1% | EKVX NSCLC 7.34% | UO-31 renal -23.5%

COc1cc(NC(=O)CCSc2nc3ccc(C)cc3c(=O)n2Cc2ccccc2)cc(OC)c1OC
active: SNB-75 CNS -13.9%
inactive: HT29 colon 78.9% | SNB-19 CNS 73.3% | U251 CNS 44.3% | PC-3 prostate 83% | SK-MEL-5 melanoma 90.6% | UACC-62 melanoma 85% | LOX IMVI melanoma 71.6% | SK-MEL-28 melanoma 74% | SK-MEL-2 melanoma 52.6% | SN12C renal 89.5% | UO-31 renal 71.2% | TK-10 renal 96.1% | ACHN renal 53.3% | CAKI-1 renal 65.1% | A498 renal 77.6% | CCRF-CEM leukemia 105% | MOLT-4 leukemia 103% | SR leukemia 95.3%

O=C1Nc2ccccc2C1=NC1CCCCC1
inactive: HT29 colon 99.2% | SNB-75 CNS 88.1% | SNB-19 CNS 111% | U251 CNS 101% | PC-3 prostate 94% | SK-MEL-5 melanoma 94.3% | UACC-62 melanoma 105% | LOX IMVI melanoma 87.5% | SK-MEL-28 melanoma 115% | SK-MEL-2 melanoma 88.6% | SN12C renal 107% | UO-31 renal 55.5% | TK-10 renal 107% | ACHN renal 97.9% | CAKI-1 renal 79.3% | A498 renal 109% | CCRF-CEM leukemia 108% | MOLT-4 leukemia 111%
